Pf Dd2 growth – blocks in vitro growth of P. falciparum Dd2 | P. falciparum Dd2 growth, SYBR Green, 72 h | Potency, µM (top dose mostly 28.9 µM), inactives show at the top dose activity, negative = inhibition, hits mostly inhibitors | 120,000 compounds, 4.3% hits; active = well fitted inhibition curve with a large enough effect;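 note: plate controls were DMSO vehicle for no effect and reference drug for full effect; nearly all actives have a fitted effect of over 65% in size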
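Infected erythrocytes (Dd2, 0.3% parasitemia, 2.5% hematocrit final) are added to compound in RPMI-1640/Albumax II medium, grown 72 h at 37C in low oxygen, then lysed with saponin/Triton-X containing SYBR Green and read by fluorescence.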
The depositor's hits bear a star; i = inactive; [ ] = another dose, or the depositor's remark. Shown is part of a subset that was picked to be rich in hits. Potency is the fitted concentration of half-maximal effect.

SMILES | Pf Dd2 growth
O=C(C1CC1)N1CC(F)(F)C[C@H]1c1nc(-c2cccnc2)no1 | -1%
COc1cccc(NC(=O)C2(C)CCCCC(=O)N2)c1 (stereo not given) | -1%
Cc1noc([C@@H]2CC(F)(F)CN2C(=O)c2ccc(C#N)cc2)n1 | 28%
O=C(CSc1nc2c([nH]c3ccccc32)c(=O)n1-c1ccc(Cl)cc1)c1ccccc1 | 56%
COc1ccc(C(=O)N2CCn3c(nnc3C3CC3)C2)cc1 | 11%[44.1 µM]
CCOc1ccc(-n2nc3ccc(NC(=O)c4ccc(C)cc4C)cc3n2)cc1 | 11%
CC(=O)C1=C(c2ccc(Cl)cc2)N(C(C)=O)n2c(nnc2C2CCCCC2)S1 | 1µM*
CCc1ccc(NC(=O)CC2C(=O)N(c3ccc(C)cc3)C(=O)N2C2CCCC2)cc1 (stereo not given) | 11µM*
CCOc1ccc(NC(=O)Cn2ccn(-c3ccc(F)c(F)c3)c(=O)c2=O)cc1 | 62%
CCN(CC)C[C@H]1CN2CC[C@H]1C[C@@H]2CNS(=O)(=O)c1ccc(Cl)cc1 | -15%[44.1 µM]
Cn1nc(-c2ccc3ccccc3c2)cc1[C@H]1CN2CC[C@H]1C[C@@H]2CNS(=O)(=O)c1cccs1 | 13µM*
Cn1nc(-c2ccccc2)cc1[C@H]1CN2CC[C@H]1C[C@@H]2CNS(=O)(=O)c1cccs1 | -13%[44.1 µM]
NCC(=O)N1CCCC(N2CCN(c3cccc(C(F)(F)F)c3)CC2)C1 (stereo not given) | -18%
Cc1nc(C2CCN(C(=O)[C@H]3CNC[C@@H](C(=O)N4CCOCC4)C3)CC2)no1 | -2%
Cc1ccc(CN2CCc3nc(N4CCN(C)CC4)[nH]c(=O)c3CC2)cc1C | 0%[5.79 µM]
C[S+](=O)([O-])N1CCC2CC(=O)NCCC2C1 (stereo not given) | 44%[44.1 µM]
COc1ccc(CCNC(=O)c2ccc(Cn3c(=O)c4ccccc4n(CC(=O)C(C)(C)C)c3=O)cc2)cc1OC | i
COc1ccccc1-n1nc(CC(N)=O)nc1Cn1cc(Cl)c(C)n1 | 16%
O=C(NCCc1csc(-c2cccc(F)c2)n1)c1ccc(Br)o1 | 56%
COC(=O)CNC(=O)c1cc(-c2ccccc2OC)c2nncn2n1 | 6%
COc1ccc(C(=O)N2C[C@@H]3CCCN4CCC[C@@H]([C@H]34)[C@H]2CCCC(=O)N2CCOCC2)cc1 | -8%
N[C@@H]1CCN(Cc2ccccc2OCc2ccc(Cl)cc2)C[C@H]1O | 4.5µM*
CCOC(=O)C1CCCCN1C(=O)c1cn(C(c2ccccc2)c2ccccc2)nn1 (stereo not given) | -14%
Cc1cccc(-c2nocc2CCC(=O)NC(C)c2ccc(F)cc2)c1 (stereo not given) | i
O=C(c1cccnc1)N1CCC(n2c(=O)[nH]c3ccccc32)CC1 | -2%[44.1 µM]
SMILES | Pf Dd2 growth
CCCn1cc(C2CCN(S(=O)(=O)c3c(C)c(C)cc(C)c3C)CC2)c2ccccc21 | 10µM*
CCCN(Cc1cccs1)C(=O)Nc1ccc(Br)c(C)c1 | 120%[5.79 µM]
O=C(Cc1ccsc1)NCCC1CCN(C(=O)Nc2cccc(F)c2)CC1 | i
CCn1c2c(c(=O)n1-c1ccccc1)CCN(CCCc1ccccc1)C2 | i
CNC(=O)[C@@H]1C[C@H](Oc2cccnc2)CN1S(=O)(=O)c1ccccc1 | -3%
COC(=O)c1ccccc1NC(=O)Cn1c(=O)n(CCCC(=O)NCc2ccccc2OC)c(=O)c2ccccc21 | -24%
CCCCS(=O)(=O)N[C@@H]1CN(C2CCOCC2)C[C@H]1CN(C)C | 10%
Cc1cccc(C(=O)NC2CCN(c3cc(-c4cccs4)[nH]n3)CC2)c1 | i
CCc1nc2ccc(C(=O)N3CCN(c4ccc(Cl)cc4)CC3)cc2nc1CC | 21%
COc1ccc(C(=O)N2CC[C@H](CO)[C@H](NC(=O)C3CC3)C2)c(OC)n1 | 20%
c1cncc(Nc2cc3c(cn2)CN(Cc2cccs2)CCN3)c1 | 0%[44.1 µM]
COc1ccc(/C=C(/C#N)c2nc(-c3ccc(Br)cc3)cs2)cc1 | 50%
CN(C)S(=O)(=O)N1CCC(C(=O)N2CCCCCCNC(=O)CC2)CC1 | 4%
Cc1cc(NC(=O)c2oc3c(c2C)-c2[nH]ncc2CC3)ccc1Br | -30%
COc1ccc(NC(=O)CSc2nc(-c3ccccc3)cc(-c3cc(OC)c(OC)c(OC)c3)c2C#N)c(OC)c1 | 6.3µM*
CCCC(=O)N1CCC2(CC1)C(=O)N(C)c1ccccc12 | 44%
COC[C@H]1C[C@@H](NCc2c(C)noc2C)[C@H](O)[C@@H]1O | 18%[44.1 µM]
Cc1nc(-c2cccs2)cc([C@H]2CN3CC[C@H]2C[C@@H]3CNC(=O)c2ccco2)n1 | i
FC(F)(F)c1ccc(-c2noc(-c3ncn4c3COC(c3ccccc3Cl)C4)n2)cc1 (stereo not given) | -12%
COC(=O)CNC(=O)C1c2ccccc2C(=O)N(C2CCCC2)C12CCCCC2 (stereo not given) | -15%
CCN(C(=O)Cn1cnc2onc(-c3ccc(F)cc3)c2c1=O)c1cc(C)ccc1C | 10µM*
CN1CCC2(CC1)Cc1ccccc1CN([S+](C)(=O)[O-])C2 | -27%
O=C(C1CCC1)N1[C@H]2CC[C@@H]1c1cnc(-c3ccc(F)cc3)nc1C2 | 13µM*
C#CCN(C)C[C@H]1CN2CC[C@H]1C[C@@H]2CNS(=O)(=O)c1ccccc1 | i
O=C(Nc1ccc2[nH]ccc2c1)c1ccc(-c2ncc3cnc(C4=CCOCC4)cn23)cc1 | 1.6µM*
SMILES | Pf Dd2 growth
CCc1ccc(S(=O)(=O)c2cn(CC(=O)Nc3cccc(C)c3)c3ccc(Cl)cc3c2=O)cc1 | i
O=C(/C=C/c1ccccc1)Nc1cc(-c2nc3ccccc3o2)ccc1Cl | 15%
COc1ccc(-n2nc3n(c2=O)CCN(Cc2ccc(F)cc2)C3)cc1 | 11%
COc1ccccc1OCCn1cc(C(=O)c2cccs2)c2ccccc21 | i
CC(=O)c1cc2c(cc1N/C(=N/S(=O)(=O)c1ccc(C)cc1)c1ccc(Cl)cc1)OCO2 | 3%
CCc1nc(-c2ccc(OC3CCN(S(=O)(=O)Cc4ccccc4)C3)cc2)no1 (stereo not given) | i[5.79 µM]
CN(C)Cc1cc(C[C@@H]2C[C@H](NC(=O)C3CCCC3)C2(C)C)no1 | i
O=c1c2c3c(sc2nnn1CCCCOc1ccc(Cl)cc1)CCCC3 | -3%
O=C(Cc1c[nH]c2ccccc12)NC1CCCc2c1[nH]c1ccc(F)cc21 (stereo not given) | 13µM*
CCOCC1(C)COc2ccc(C(=O)Nc3cccc(N(C)C)c3)cc2N1 (stereo not given) | 3.2µM*
OC1(CN2CCCCC2)CCN(Cc2cccc(F)c2F)C1 (stereo not given) | i
Cc1ccc(CCN2CCCCC23Cc2ccccc2CN([S+](C)(=O)[O-])C3)cc1 (stereo not given) | 10µM*
O=C(Cn1cc(S(=O)(=O)Cc2ccccc2Cl)c2ccccc21)NCCc1ccccc1 | i
O=C(O)c1cc(-c2ccc(CN3CCCC(CO)C3)o2)ccc1Cl (stereo not given) | -9%
COc1ccc(-c2onc(C)c2C)cc1S(=O)(=O)NCC1CCN(Cc2cc(C)ccc2C)CC1 | 11µM*
CC(C)NC(=O)NC[C@H]1C[C@@H]2CCN1C[C@@H]2CN(C)Cc1ccccc1 | -24%[44.1 µM]
O=C(Cc1ccccn1)N1CCC2(CC1)CC(=O)N(c1ccccc1)c1ccccc1O2 | -2%
O=C(NC1CCCC1)C1c2ccccc2C(=O)N(C2CCCC2)C12CCCCC2 (stereo not given) | 10µM*
CC(C)c1ccc(CN(C(=O)c2cc3ccccc3oc2=O)C2CCS(=O)(=O)C2)cc1 (stereo not given) | 7%
CCCCC(=O)N1c2ccccc2C(C)(c2ccccc2)CC1(C)C (stereo not given) | -20%
COc1cccc(CNC(=O)c2ccc(CSc3nc4ccncc4n3Cc3cccc(C)c3)cc2)c1 | 3.2µM*
NCCc1ccc(CN2C[C@@H]3CC[C@H](C2)N(Cc2ccccc2)C3)cc1 | 11µM*

Screening data from PubChem.
